PubChem BioAssay
Active and inactive are the calls of the source.

Experiments:
[1] = E. coli DRC41 culture turbidity changes, primary screen, E. coli filamentation inducer project, strain DRC41, OD650, 48 h (AID 1152);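 note: E. coli MC1000 strain DRC41 lacking acrAB efflux pump and sulA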; details: E. coli DRC41 (acrAB sulA), higher = more signal, called active from +8 up or from −8 down
[2] = small-molecule binders of probe aLefty1, primary screen, biochemical, small-molecule microarray, 635/667 nm fluorescence (AID 1153); details: higher = more signal;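 note: score merges spot fluorescence with signal-to-noise ratio from the scanned slide images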
[3] = PSAC antagonists in infected red cells, primary screen, cell-based, P. falciparum Indochina, OD700, 1 h (AID 1154); details: P. falciparum Indochina infected RBC osmotic lysis, higher = more signal, called active from +8 up or from −8 down
[4] = PSAC antagonists in infected red cells, primary screen, cell-based, P. falciparum Indochina, OD700, 2 h (AID 1155);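 note: lysis reports solute entry through the parasite surface anion channel PSAC; channel blockers reduce lysis of infected cells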; details: P. falciparum Indochina infected erythrocytes, osmotic lysis OD700; higher = more signal, called active from +8 up or from −8 down
[5] = osmotic lysis modulators in infected erythrocytes, primary screen, PSAC antagonist project, cell-based, P. falciparum Indochina, OD700, 3 h (AID 1156); details: higher = more signal, called active from +8 up or from −8 down
[6] = PSAC antagonists in infected red cells, primary screen, cell-based, P. falciparum Indochina, OD700, 18 h (AID 1157); details: P. falciparum Indochina infected erythrocytes, osmotic lysis OD700, 18 h; higher = more signal, called active from +8 up or from −8 down
[7] = modulators of S6 phosphorylation in cells, primary screen, cell-based, A549, cytoblot, luminescence, serum-stimulated (AID 1158); details: A549 phospho-S6 cytoblot, 5 h, higher = more signal;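 note: serum-stimulated A549 lung adenocarcinoma cells; signal is phosphorylated S6 detected by cytoblot immunostaining with HRP secondary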
[8] = molecular target: NADPH oxidase 2 (Homo sapiens) (UniProt P04839); experiment: NOX2-dependent H2O2 signal modulators, primary screen, NOX inhibitor project, cell-based, HEK293-NOX2, PMA-stimulated, Amplex Red fluorescence (AID 1159); details: 45 min, higher = more signal, called active from +8 up or from −8 down; note: test concentration not given here
[9] = molecular target: NADPH oxidase 4 (Homo sapiens) (UniProt Q9NPH5); experiment: NOX4-dependent H2O2 signal modulators, primary screen, NOX inhibitor project, cell-based, HEK293-NOX4, tetracycline-induced, Amplex Red fluorescence (AID 1160); details: 45 min, higher = more signal, called active from +8 up or from −8 down
[10] = molecular target: NADPH oxidase 5 (Homo sapiens) (UniProt Q96PH1); experiment: NOX5-dependent H2O2 signal modulators, primary screen, NOX inhibitor project, cell-based, HEK293-NOX5, Amplex Red fluorescence (AID 1161); details: HEK293-NOX5, ionomycin, 45 min, higher = more signal
Sequence of NADPH oxidase 5 (Homo sapiens) (Q96PH1 whole entry, looked up): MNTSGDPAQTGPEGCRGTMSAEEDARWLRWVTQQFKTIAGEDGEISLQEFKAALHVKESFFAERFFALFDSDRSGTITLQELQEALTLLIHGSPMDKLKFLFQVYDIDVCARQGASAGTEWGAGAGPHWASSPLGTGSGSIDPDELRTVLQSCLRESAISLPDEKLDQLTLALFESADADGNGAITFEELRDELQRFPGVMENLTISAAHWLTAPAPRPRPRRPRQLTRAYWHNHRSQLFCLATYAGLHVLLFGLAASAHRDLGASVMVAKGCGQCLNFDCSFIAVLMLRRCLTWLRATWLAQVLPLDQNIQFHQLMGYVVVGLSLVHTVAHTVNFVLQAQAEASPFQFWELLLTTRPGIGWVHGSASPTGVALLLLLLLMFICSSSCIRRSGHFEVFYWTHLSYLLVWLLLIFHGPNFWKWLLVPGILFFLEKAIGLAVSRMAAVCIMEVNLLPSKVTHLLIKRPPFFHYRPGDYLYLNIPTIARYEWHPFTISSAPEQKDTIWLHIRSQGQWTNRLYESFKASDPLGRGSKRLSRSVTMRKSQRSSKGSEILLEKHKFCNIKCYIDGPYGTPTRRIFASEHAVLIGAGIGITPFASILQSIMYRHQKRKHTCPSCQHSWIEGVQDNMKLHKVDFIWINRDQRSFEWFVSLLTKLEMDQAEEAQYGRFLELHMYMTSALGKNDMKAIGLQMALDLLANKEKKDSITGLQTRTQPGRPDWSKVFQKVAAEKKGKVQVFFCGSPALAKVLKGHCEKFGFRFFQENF

Sequence of NADPH oxidase 2 (Homo sapiens) (P04839 whole entry, looked up): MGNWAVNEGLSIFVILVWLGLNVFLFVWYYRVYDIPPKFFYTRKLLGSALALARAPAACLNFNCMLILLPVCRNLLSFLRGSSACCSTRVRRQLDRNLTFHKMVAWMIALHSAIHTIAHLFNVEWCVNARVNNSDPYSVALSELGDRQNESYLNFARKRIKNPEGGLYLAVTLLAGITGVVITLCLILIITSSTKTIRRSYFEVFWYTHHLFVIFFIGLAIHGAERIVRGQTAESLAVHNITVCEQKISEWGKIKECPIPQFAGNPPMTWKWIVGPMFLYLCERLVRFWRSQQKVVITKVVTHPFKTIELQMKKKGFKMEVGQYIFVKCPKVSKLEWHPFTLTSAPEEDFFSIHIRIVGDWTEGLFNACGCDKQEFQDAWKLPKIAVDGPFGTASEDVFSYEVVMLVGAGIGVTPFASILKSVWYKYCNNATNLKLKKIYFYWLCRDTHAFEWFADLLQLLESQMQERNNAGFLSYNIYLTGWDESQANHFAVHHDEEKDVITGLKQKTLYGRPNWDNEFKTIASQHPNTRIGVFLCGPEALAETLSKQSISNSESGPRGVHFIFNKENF
Sequence of NADPH oxidase 4 (Homo sapiens) (Q9NPH5 whole entry, looked up): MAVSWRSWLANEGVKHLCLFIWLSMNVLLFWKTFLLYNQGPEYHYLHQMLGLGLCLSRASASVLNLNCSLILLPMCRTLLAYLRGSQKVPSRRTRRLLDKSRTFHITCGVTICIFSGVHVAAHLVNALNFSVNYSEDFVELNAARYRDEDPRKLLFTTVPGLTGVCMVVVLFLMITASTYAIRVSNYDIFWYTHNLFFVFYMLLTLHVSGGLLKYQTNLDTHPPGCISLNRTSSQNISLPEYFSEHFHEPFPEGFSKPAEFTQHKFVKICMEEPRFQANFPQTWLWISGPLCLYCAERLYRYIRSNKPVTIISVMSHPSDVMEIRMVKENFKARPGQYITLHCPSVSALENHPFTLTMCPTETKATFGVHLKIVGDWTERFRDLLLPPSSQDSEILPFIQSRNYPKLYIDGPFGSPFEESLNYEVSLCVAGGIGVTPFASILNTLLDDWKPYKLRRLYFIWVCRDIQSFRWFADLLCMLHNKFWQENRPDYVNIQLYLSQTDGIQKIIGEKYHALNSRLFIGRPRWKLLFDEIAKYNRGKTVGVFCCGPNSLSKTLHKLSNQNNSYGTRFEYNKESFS

| Structure (SMILES) | z-score [1] | composite z-score [2] | z-score [3] | z-score [4] | z-score [5] | z-score [6] | z-score [7] | z-score [8] | z-score [9] | z-score [10] |
| --- | --- | --- | --- | --- | --- | --- | --- | --- | --- | --- |
| COC(=O)C(CC#Cc1ccc2c(c1)[C@]1(C(=O)N2)[C@H](c2ccccc2OCCO)N2[C@H](c3ccccc3)[C@H](c3ccccc3)OC(=O)[C@H]2[C@@H]1C(=O)O)C(=O)OC | 0.456 (inactive) | 0.169 | 4.94 (inactive) | 0.569 (inactive) | -7.69 (inactive) | -0.0236 (inactive) | -0.13 | 1.79 (inactive) | -0.0833 (inactive) | 0.036 |
| C=C(C(=O)CC[C@H](OC(C)=O)c1ccccc1OCCO)C(C)C | 0.0974 (inactive) | -0.147 | 2.27 (inactive) | 2.54 (inactive) | -4.78 (inactive) | -0.431 (inactive) | 0.66 | -5.71 (inactive) | -2.22 (inactive) | -3.36 |
| CC(C)(C)OC(=O)CC[C@]1(C(N)=O)N=C(c2ccc(OCCCO)cc2)O[C@H]1c1ccccc1 | -0.179 (inactive) | 0.762 | 6.16 (inactive) | -0.927 (inactive) | -0.524 (inactive) | -0.367 (inactive) | 0.0312 | 0.266 (inactive) | -1.12 (inactive) | 0.814 |
| O=C(O)C1N=C(c2ccc(OCCCO)cc2)N(c2ccccc2)O1 (stereo not given) | 0.0785 (inactive) | 0.0245 | 18.5 (active) | 2.35 (inactive) | 0.874 (inactive) | 0.497 (inactive) | -0.284 | -2.6 (inactive) | 0.0373 (inactive) | -0.638 |
| C=C(CCCC)C(=O)CC[C@H](OC(=O)c1cccnc1)c1ccc(OCCO)cc1 | -0.646 (inactive) | -0.0316 | 24.3 (active) | 6.53 (inactive) | 1.8 (inactive) | 1.39 (inactive) | 0.178 | -1.12 (inactive) | 0.000526 (inactive) | -2.09 |
| COc1ccc([Si](C)(C)[C@@H]2[C@@H](CCn3cc([C@H](O)c4ccccc4)nn3)O[C@]3(C(=O)N(Cc4cccc(N5CCC5=O)c4)c4ccccc43)[C@H]2C)cc1 | -0.811 (inactive) | -0.144 | 10.4 (active) | 2.06 (inactive) | 0.538 (inactive) | 0.989 (inactive) | 0.135 | 0.702 (inactive) | 1.4 (inactive) | 2.32 |
| COCCOC(=O)N1C(=O)[C@@]2(c3cc(C#CCCO)ccc31)[C@H](c1ccc(O)cc1)N1[C@H](c3ccccc3)[C@H](c3ccccc3)OC(=O)[C@H]1[C@@H]2C(=O)N1CCN(c2ncccn2)CC1 | 0.209 (inactive) | 1.97 | 1.65 (inactive) | 0.0986 (inactive) | 0.599 (inactive) | 0.235 (inactive) | 0.078 | 1.11 (inactive) | 0.682 (inactive) | 1.85 |
| CC(C)Cc1ccc(CN2CC[C@@H](N)C2)cc1 | -3.85 (inactive) | -0.0969 | 0.483 (inactive) | 0.933 (inactive) | -0.285 (inactive) | 0.525 (inactive) | 0.412 | -0.0323 (inactive) | -0.535 (inactive) | -1.29 |
| O=C1C2C=CC(C(O)c3cc(C(F)(F)F)cc(C(F)(F)F)c3)N(Nc3ccccc3)C2C(=O)N1c1ccccc1 (stereo not given) | -0.355 (inactive) | 0.345 | 4.95 (inactive) | 2.77 (inactive) | -2.01 (inactive) | 2.64 (inactive) | -0.62 | 0.376 (inactive) | -4.65 (inactive) | -1.33 |
| CCCC[C@@H]1C[C@H]1[C@@H](NC(=O)c1cccnc1)c1ccc(Cl)cc1 | -3.66 (inactive) | -0.321 | 2.29 (inactive) | 1.51 (inactive) | 0.395 (inactive) | 1.03 (inactive) | 0.348 | -0.56 (inactive) | -1.3 (inactive) | 0.715 |
| C=CC1c2cc(O)c(OC)cc2CCN1Cc1cccc(OC(F)(F)F)c1 (stereo not given) | 0.277 (inactive) | 0.123 | 5.32 (inactive) | 0.544 (inactive) | 0.2 (inactive) | 0.451 (inactive) | -0.318 | -4.69 (inactive) | -2.9 (inactive) | -4.4 |
| COCCOC(=O)N1C(=O)[C@@]2(c3cc(C#CC4=CCCCC4)ccc31)[C@H](c1ccc(OCCO)cc1)N1[C@H](c3ccccc3)[C@H](c3ccccc3)OC(=O)[C@H]1[C@@H]2C(=O)N1CCc2cc(OC)c(OC)cc2C1 | 1.8 (inactive) | 0.26 | 3.15 (inactive) | 2.02 (inactive) | 0.817 (inactive) | 1.13 (inactive) | 0.0337 | 0.711 (inactive) | 0.842 (inactive) | 1.43 |
| C#CCOc1ccc(C[C@@H](C(=O)OC)N(CC#C)[C@@H](/C=C/C2CC2)[C@H](O)Cc2ccccc2)cc1 | -1.04 (inactive) | -0.101 | 1.7 (inactive) | 0.135 (inactive) | -0.173 (inactive) | -0.111 (inactive) | -0.138 | -0.0591 (inactive) | 0.763 (inactive) | -0.732 |
| [N-]=[N+]=Nc1ccccc1C[C@]1(C(=O)NCC(O)CO)N=C(c2ccc(OCCCO)cc2)O[C@H]1c1ccccc1 (stereo not given in full) | -0.2 (inactive) | 0.027 | 19.9 (active) | 3.78 (inactive) | 1.64 (inactive) | 1.18 (inactive) | -0.132 | 1.34 (inactive) | 0.567 (inactive) | -1.25 |
| COc1ccc([Si](C)(C)[C@@H]2[C@@H](CC(=O)N3CCC[C@H]3CO)O[C@]3(C(=O)N(Cc4cccc(I)c4)c4ccccc43)[C@H]2C)cc1 | -0.423 (inactive) | -0.111 | 6.47 (inactive) | 0.966 (inactive) | 1.39 (inactive) | 0.917 (inactive) | 2.02 | 2.97 (inactive) | 0.91 (inactive) | 4.33 |
| CCCC1(C(=O)OC)C=C2C(=C(c3ccccc3)C(=O)C2C)CN1 (stereo not given) | -1.23 (inactive) | 0.51 | 2.2 (inactive) | 0.194 (inactive) | 0.923 (inactive) | 0.324 (inactive) | -0.267 | -0.2 (inactive) | -2.64 (inactive) | -2.63 |
| COc1ccc(C#Cc2ccc3c(c2)[C@]2(C(=O)N3)[C@H](c3ccc(O)cc3)N3[C@H](c4ccccc4)[C@H](c4ccccc4)OC(=O)[C@H]3[C@@H]2C(=O)N2CCc3cc(OC)c(OC)cc3C2)cc1 | -0.291 (inactive) | 0.156 | 0.276 (inactive) | 0.312 (inactive) | -0.205 (inactive) | 0.196 (inactive) | -0.0494 | 1.12 (inactive) | 0.579 (inactive) | -0.568 |
| COc1ccc(CCNC(=O)[C@@]2(c3ccc([N+](=O)[O-])cc3)CC(=O)N(CC34CC5CC(CC(C5)C3)C4)[C@@H]2c2ccc(CO)cc2I)cc1 | 0.655 (inactive) | -0.223 | 16.3 (active) | 3.25 (inactive) | 3.61 (inactive) | 0.838 (inactive) | 3.37 | 0.675 (inactive) | -4.2 (inactive) | -3.66 |
| O=C(O)[C@H](Cc1ccccc1)n1cc(-c2ccccc2)nn1 | -0.695 (inactive) | -0.144 | -0.256 (inactive) | 0.216 (inactive) | -0.564 (inactive) | 0.161 (inactive) | 0.473 | -1.58 (inactive) | 0.283 (inactive) | -0.837 |
| CCCCN1CC=CC23O[C@@H]4/C=C\CCCOC(=O)C4[C@H]2C(=O)N(CCCCCO)[C@@H]3C1=O (stereo not given in full) | -0.852 (inactive) | -0.328 | 0.896 (inactive) | 0.481 (inactive) | -0.765 (inactive) | 0.0625 (inactive) | -0.782 | 1.07 (inactive) | -0.18 (inactive) | 1.74 |
| COc1ccc(NN2C(C(O)c3ccc(N(C)C)cc3)C=CC3C(=O)N(C4CCCCC4)C(=O)C32)cc1 (stereo not given) | -0.446 (inactive) | 0.384 | 5.03 (inactive) | 0.589 (inactive) | 0.193 (inactive) | 0.484 (inactive) | -0.25 | -0.759 (inactive) | -3.43 (inactive) | -2.98 |
| COCC(=C=CC[C@H](O)c1cccc(OCCO)c1)C[C@H](O)c1cc(Cl)cc(Cl)c1O | 0.652 (inactive) | 0.0012 | 22.1 (active) | 5.78 (inactive) | 0.658 (inactive) | 1.21 (inactive) | 0.232 | -0.707 (inactive) | -0.429 (inactive) | -1.25 |
| O=C1O[C@@H](c2ccccc2)[C@@H](c2ccccc2)N2[C@@H](c3ccccc3OCCO)[C@]3(C(=O)Nc4ccccc43)[C@@H](C(=O)O)[C@H]12 | -0.749 (inactive) | -0.518 | 0.749 (inactive) | 0.745 (inactive) | -1.6 (inactive) | 0.761 (inactive) | 0.128 | 2.66 (inactive) | 0.516 (inactive) | 1.24 |
| Cc1ccc([C@H]2C(C(=O)O)=CCN2S(=O)(=O)c2ccc(C)cc2)cc1 | -0.813 (inactive) | -0.0308 | 1.48 (inactive) | 0.495 (inactive) | 0.164 (inactive) | 0.291 (inactive) | -0.579 | 0.441 (inactive) | -0.84 (inactive) | -1.62 |
| CN1C(=O)C2C=CC(C(O)C=Cc3ccc([N+](=O)[O-])cc3)N(Nc3ccccc3)C2C1=O (stereo not given) | -1.84 (inactive) | -0.139 | 6.52 (inactive) | 1.48 (inactive) | 0.86 (inactive) | 1.32 (inactive) | -1.05 | -1.57 (inactive) | -3.82 (inactive) | -2.44 |
| O=C1O[C@H](c2ccccc2)[C@H](c2ccccc2)N2[C@H]1[C@@H](C(=O)N1CCN(c3ncccn3)CC1)[C@]1(C(=O)Nc3ccc(C#CC4=CCCCC4)cc31)[C@H]2c1ccccc1OCCO | -0.544 (inactive) | 1.52 | 1.45 (inactive) | 0.746 (inactive) | 0.774 (inactive) | 1.03 (inactive) | -0.187 | 1.46 (inactive) | 0.867 (inactive) | 1.01 |
| O=C1O[C@H](c2ccccc2)[C@H](c2ccccc2)N2[C@H]1[C@@H](C(=O)NC[C@H](O)c1ccccc1)[C@]1(C(=O)Nc3ccccc31)[C@H]2c1ccc(O)cc1 | 0.281 (inactive) | 0.0191 | 2.49 (inactive) | 1.29 (inactive) | -0.214 (inactive) | 1.29 (inactive) | -0.482 | -0.0983 (inactive) | -0.705 (inactive) | 0.152 |
